{"source": "PubChem BioAssay (NCATS)", "key": {"[1]": {"assay": "qHTS of pediatric cancer cell lines to identify multiple opportunities for drug repurposing: Primary screen for BT-12 cells (AID 1347101); further: nearly all actives have a fitted effect of over 25% in size; further: potency means the concentration at half of the fitted maximal effect", "outline": "(§1)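 Cells (500-1,000/well) rested 5 h, then received compounds for 48 h; metabolically active cells were measured by CellTiter-Glo luminescence. Final concentrations spanned up to 46 µM (MIPE, 11-point) or 0.59 nM-46 µM (NPC, 8-point) in primary screens, 11-point in follow-ups.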"}, "[2]": {"assay": "qHTS of pediatric cancer cell lines to identify multiple opportunities for drug repurposing: Primary screen for Rh18 cells (AID 1347102)", "outline": "(§2)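 Viability after 48 h compound treatment at 37C, 500-1,000 cells/well, read as ATP luminescence with CellTiter-Glo. Primary screens used 11-point (MIPE, 0.78 nM-46 µM) or 8-point (NPC, 0.59 nM-46 µM) final concentrations; follow-up screens used 11-point dilutions.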"}, "[3]": {"assay": "qHTS of pediatric cancer cell lines to identify multiple opportunities for drug repurposing: Primary screen for RD cells (AID 1347104)", "outline": "(§3)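 ATP-based luminescence (CellTiter-Glo) quantifies viability after a 48-hour exposure. Compounds are dosed across 8 or 11 final concentrations; DMSO and 2.3 µM bortezomib serve as controls.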"}, "[4]": {"assay": "qHTS of pediatric cancer cell lines to identify multiple opportunities for drug repurposing: Primary screen for Rh30 cells (AID 1347107)", "outline": "as §2"}, "[5]": {"assay": "qHTS of pediatric cancer cell lines to identify multiple opportunities for drug repurposing: Primary screen for Rh41 cells (AID 1347108)", "outline": "as §3"}, "[6]": {"assay": "qHTS of pediatric cancer cell lines to identify multiple opportunities for drug repurposing: Confirmatory screen for A673 cells (AID 1347110)", "outline": "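qHTS titration format: primary MIPE 0.78 nM-46 µM (11 pts), NPC 0.59 nM-46 µM; confirmation 11 pts. 48 h, CTG luminescence.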"}, "[7]": {"assay": "qHTS of pediatric cancer cell lines to identify multiple opportunities for drug repurposing: Confirmatory screen for SK-N-MC cells (AID 1347111)", "outline": "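SK-N-MC cells at 500-1,000 cells/well in growth media were pre-incubated 5 h, then exposed to compounds at 11-point dilutions for 48 h at 37 degrees C, 5% CO2. Viability was read as CellTiter-Glo luminescence.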"}, "[8]": {"assay": "qHTS of pediatric cancer cell lines to identify multiple opportunities for drug repurposing: Confirmatory screen for BT-12 cells (AID 1347112)", "outline": "as §2"}, "[9]": {"assay": "qHTS of pediatric cancer cell lines to identify multiple opportunities for drug repurposing: Confirmatory screen for LAN-5 cells (AID 1347113)", "outline": "as §2"}, "[10]": {"assay": "qHTS of pediatric cancer cell lines to identify multiple opportunities for drug repurposing: Confirmatory screen for NB-EBc1 cells (AID 1347115)", "outline": "as §2"}, "[11]": {"assay": "qHTS of pediatric cancer cell lines to identify multiple opportunities for drug repurposing: Confirmatory screen for BT-37 cells (AID 1347117)", "outline": "as §2"}, "[12]": {"assay": "qHTS of pediatric cancer cell lines to identify multiple opportunities for drug repurposing: Confirmatory screen for MG 63 (6-TG R) cells (AID 1347119)", "outline": "as §2"}, "[13]": {"assay": "qHTS of pediatric cancer cell lines to identify multiple opportunities for drug repurposing: Primary screen for NB1643 cells (AID 1347099)", "outline": "as §3"}, "[14]": {"assay": "qHTS of pediatric cancer cell lines to identify multiple opportunities for drug repurposing: Primary screen for OHS-50 cells (AID 1347103)", "outline": "as §1"}, "[15]": {"assay": "qHTS of pediatric cancer cell lines to identify multiple opportunities for drug repurposing: Primary screen for MG 63 (6-TG R) cells (AID 1347105)", "outline": "as §3"}, "[16]": {"assay": "qHTS of pediatric cancer cell lines to identify multiple opportunities for drug repurposing: Primary screen for control Hh wild type fibroblast cells (AID 1347106)", "outline": "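Cells (500-1,000/well) in growth media were settled 5 h at 37 degrees C, then given compounds for 48 h. Viability was read as CellTiter-Glo luminescence. Primary runs used MIPE at 11 points (0.78 nM-46 µM) and NPC at 8 points (0.59 nM-46 µM); follow-ups used 11 points.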"}, "[17]": {"assay": "qHTS of pediatric cancer cell lines to identify multiple opportunities for drug repurposing: Primary screen for LAN-5 cells (AID 1347100)", "outline": "as §2"}}, "note": "Inconclusive results are not listed. Entries that show only a call come without a potency. The source made the active and inactive calls. The call rests on the fitted dose curve; in most records, active means well fitted curve in the direction sought with a large enough effect; inconclusive means small, poorly fitted or top-dose-only effect, or another doubt; inactive means no such curve, though single readings can be large; an effect the other way counts as inactive or inconclusive.", "data": [{"molecule": "CC(=O)O[C@@H]1C(=O)O[C@@H]2[C@H]1OC(=O)[C@@H]2OC(C)=O", "values": [{"measurement": "Potency", "setting": "[1]", "value": "inactive"}, {"measurement": "Potency", "setting": "[2]", "value": "inactive"}, {"measurement": "Potency", "setting": "[3]", "value": "inactive"}, {"measurement": "Potency", "setting": "[4]", "value": "inactive"}, {"measurement": "Potency", "setting": "[5]", "value": "inactive"}, {"measurement": "Potency", "setting": "[6]", "value": "inactive"}, {"measurement": "Potency", "setting": "[7]", "value": "16.5 µM (active)"}, {"measurement": "Potency", "setting": "[8]", "value": "inactive"}, {"measurement": "Potency", "setting": "[9]", "value": "inactive"}, {"measurement": "Potency", "setting": "[10]", "value": "inactive"}, {"measurement": "Potency", "setting": "[11]", "value": "inactive"}, {"measurement": "Potency", "setting": "[12]", "value": "inactive"}]}, {"molecule": "O=C(c1cc(O)c(O)c(O)c1)c1ccc(O)c(O)c1O", "values": [{"measurement": "Potency", "setting": "[13]", "value": "inactive"}, {"measurement": "Potency", "setting": "[2]", "value": "inactive"}, {"measurement": "Potency", "setting": "[14]", "value": "24.6 µM (active)"}, {"measurement": "Potency", "setting": "[3]", "value": "inactive"}, {"measurement": "Potency", "setting": "[15]", "value": "inactive"}, {"measurement": "Potency", "setting": "[16]", "value": "inactive"}, {"measurement": "Potency", "setting": "[4]", "value": "inactive"}, {"measurement": "Potency", "setting": "[5]", "value": "inactive"}]}, {"molecule": "CCCCCCOC(=O)NC(=N)c1ccc(NCc2nc3cc(C(=O)N(CCC(=O)OCC)c4ccccn4)ccc3n2C)cc1", "values": [{"measurement": "Potency", "setting": "[2]", "value": "inactive"}, {"measurement": "Potency", "setting": "[15]", "value": "inactive"}, {"measurement": "Potency", "setting": "[4]", "value": "inactive"}]}, {"molecule": "CCCCCCCCCCCCCCCC[N+](C)(C)Cc1ccccc1", "values": [{"measurement": "Potency", "setting": "[17]", "value": "21.1 µM (active)"}, {"measurement": "Potency", "setting": "[1]", "value": "11 µM (active)"}, {"measurement": "Potency", "setting": "[2]", "value": "11.9 µM (active)"}, {"measurement": "Potency", "setting": "[14]", "value": "11 µM (active)"}, {"measurement": "Potency", "setting": "[15]", "value": "26.6 µM (active)"}]}, {"molecule": "OC[C@]1(O)OC[C@@H](O)[C@H](O)[C@@H]1O", "values": [{"measurement": "Potency", "setting": "[17]", "value": "inactive"}, {"measurement": "Potency", "setting": "[1]", "value": "inactive"}, {"measurement": "Potency", "setting": "[2]", "value": "inactive"}, {"measurement": "Potency", "setting": "[14]", "value": "inactive"}, {"measurement": "Potency", "setting": "[3]", "value": "inactive"}, {"measurement": "Potency", "setting": "[15]", "value": "inactive"}, {"measurement": "Potency", "setting": "[16]", "value": "inactive"}, {"measurement": "Potency", "setting": "[4]", "value": "inactive"}, {"measurement": "Potency", "setting": "[5]", "value": "inactive"}]}, {"molecule": "C/C(=C(/OCCOc1ccc(Cl)cc1)c1ccc(Cl)cc1Cl)n1ccnc1", "values": [{"measurement": "Potency", "setting": "[17]", "value": "inactive"}, {"measurement": "Potency", "setting": "[15]", "value": "inactive"}, {"measurement": "Potency", "setting": "[4]", "value": "inactive"}, {"measurement": "Potency", "setting": "[5]", "value": "inactive"}]}, {"molecule": "CC(C)(C)C1CCC(CC2=C(O)c3ccccc3C(=O)C2=O)CC1", "note": "(stereo not drawn)", "values": [{"measurement": "Potency", "setting": "[17]", "value": "9.44 µM (active)"}, {"measurement": "Potency", "setting": "[1]", "value": "24.6 µM (active)"}, {"measurement": "Potency", "setting": "[2]", "value": "inactive"}, {"measurement": "Potency", "setting": "[14]", "value": "3.89 µM (active)"}, {"measurement": "Potency", "setting": "[16]", "value": "inactive"}]}, {"molecule": "Cc1nc(C2CCCCC2)c(-c2ccc(S(N)(=O)=O)c(F)c2)o1", "values": [{"measurement": "Potency", "setting": "[17]", "value": "inactive"}, {"measurement": "Potency", "setting": "[2]", "value": "inactive"}, {"measurement": "Potency", "setting": "[3]", "value": "inactive"}, {"measurement": "Potency", "setting": "[15]", "value": "inactive"}, {"measurement": "Potency", "setting": "[16]", "value": "inactive"}, {"measurement": "Potency", "setting": "[4]", "value": "inactive"}, {"measurement": "Potency", "setting": "[5]", "value": "inactive"}]}, {"molecule": "COc1ccc([C@@H]2Sc3ccccc3NC(=O)[C@@H]2O)cc1", "values": [{"measurement": "Potency", "setting": "[13]", "value": "inactive"}, {"measurement": "Potency", "setting": "[2]", "value": "inactive"}, {"measurement": "Potency", "setting": "[16]", "value": "inactive"}, {"measurement": "Potency", "setting": "[4]", "value": "inactive"}, {"measurement": "Potency", "setting": "[5]", "value": "inactive"}]}]}
